# Experimental data from ChEMBL document CHEMBL3988442, “University of Dundee, Small-Polar-MMV Screening Library” (2021).
# Molecular target: AMP-activated protein kinase, AMPK (Homo sapiens) (UniProt P54646+O43741+P54619+Q9UGJ0+Q9Y478+Q13131+Q9UGI9)
# Experiment: AMP-dependent Kinase enzyme assay. An in vitro enzyme assay that detects ADP turnover that is directly proportional to AMPK activity. This uses naive AMPK that is activated during the assay with MK-8722
# Assay type: functional
# Set-up: scale not given: direction of the effect not stated beside the values
# Conditions: 30 µM
row,Compound,Percent Effect [%]
1,Cc1ncc(CNC(CCO)C2CCCCC2)s1 (stereo not given),4.05
2,Cc1c(NC(=O)N(C)CCO)cccc1OC1CCCC1,-3.01
3,COCCC(C)NCc1ccccc1-n1ccnc1 (stereo not given),-0.71
4,COC[C@]1(O)CCN(c2cc(N3CCOCC3)ncn2)CC1(C)C,-1.8
5,Cc1ccc(C(=O)N(C)CC(=O)N2CCCC2)c(C)c1,-2.76
6,COc1ccc2c(c1)CCCN(CC(=O)NCC1CCCO1)C2 (stereo not given),-4.46
7,CN(C)c1ccc(CN2CCN(c3ccc(C#N)cc3)C(=O)C2)cn1,-0.161
8,COc1ccc(CC2(CO)CCN(c3cc(N)ncn3)CC2)cc1,8.25
9,CCN1CCC(CC(=O)NCc2nc(C)cc(C)n2)CC1,9.34
10,COC(=O)CC1CCCCN1CC(=O)Nc1cc(F)ccc1F (stereo not given),7.24
11,CC(C)(C)SCCN1CC(=O)N2CC[C@@H](O)C[C@H]2C1=O,3.02
12,Cc1ccncc1CN1CCOCC1c1[nH]ncc1C (stereo not given),17
13,COCC1(Nc2nc(C)nc3c2cnn3C)CCCC1,-2.92
14,Cc1nnc(C(C)N2CCN(Cc3noc(C(C)(C)C)n3)CC2)o1 (stereo not given),-8.02
15,N#CC1CCN(C(=O)CN2CC(c3ccccc3)CC2=O)CC1 (stereo not given),5.49
16,NC(=O)C1CCN(CCCNC(=O)Nc2nccs2)CC1,5.68
17,FC(F)(F)c1ccnc(N2CCC(c3nccn3CC3CC3)CC2)n1,19.6
18,N#Cc1cc(S(N)(=O)=O)ccc1N1CCN(c2ccccc2)CC1,10.8
19,CN1CCC(c2n[nH]c(=O)n2-c2cccc(Cl)c2)CC1,65.1
20,O=C(NCc1nnc2n1CCCC2)c1ccc(C2CCCO2)s1 (stereo not given),-8.64
